Results reported in PubChem BioAssay (Tox21).
Records with an inconclusive call do not appear. A call without a number means that no potency is given here. Activity calls are given as the source filed them. The call rests on the fitted dose curve; in most records, active means well fitted activation curve with a large enough effect in the repeat runs; inconclusive means weak or mixed curves; inactive means no such curve, though single readings can be large or run the other way.

Assay: qHTS assay for small molecules that induce genotoxicity in human embryonic kidney cells expressing luciferase-tagged ATAD5 (AID 651632); further: nearly all actives have a fitted effect of over 15% in size
Details: HEK293T ATAD5-luciferase induction, 16 h; series mostly up to 83.3 µM
Text: U.S. Tox21 Program National Center for Advancing Translational Sciences [NCATS] NIH Chemical Genomics Center [NCGC] U.S. Environmental Protection Agency [EPA] National Institutes of Environmental Health Sciences [NIEHS] National Toxicology Program [NTP] U.S. Food and Drug Administration [FDA] Tox21 Assay Overview: As cancer cells divide rapidly and during every cell division they need to duplicate their genome by DNA replication. The failure to do so results in the cancer cell death. Based on this concept, many chemotherapeutic agents were developed but have limitations such as low efficacy and severe side effects etc. A new cell based assay was developed to find the compounds that effectively block DNA replication either by directly damaging DNA or by inhibiting other cellular mechanisms. Enhanced Level of Genome Instability Gene 1 (ELG1; human ATAD5) protein levels increase in response to various types of DNA damage. Using a luciferase reporter-gene tagged with ATAD5, a cell-based assay [developed by Kyungjae Myung, NHGRI, NIH] was used to measure the induction of ATAD5 in human embryonic kidney cells (HEK293T). So, increase in luciferase activity can be used to identify the compounds that cause genetic stress.
Tox21 Assay Protocol Summary: For genotoxicity screening, 2,000 cells in 5 uL/well were dispensed into white, solid-bottom 1536-well plates using a Multidrop Combi (Thermo Scientific) dispenser. Following transfer of 23 nL compound or DMSO vehicle by a pin tool, the plates were incubated 16 hr at 37C and 5% CO2. 5 ul Amplite (AAT Bioquest, Inc.) was then added to each plate and following 30 min incubation at room temperature, luciferase activity was quantified on a ViewLux CCD-based plate reader.
Potency means the concentration at half of the fitted maximal effect.

| Structure (SMILES) | Potency |
| --- | --- |
| CCOC(=O)COC(=O)c1cc(Oc2ccc(C(F)(F)F)cc2Cl)ccc1[N+](=O)[O-] | inactive |
| Cc1ncc(CO)c(C=O)c1O | inactive |
| C[C@@H]1C[C@H]2O[C@@]3(O[C@@H]2C(C)(C)O)[C@H](O)[C@@]2(C)[C@@H]4CC[C@H]5C(C)(C)[C@@H](O[C@@H]6OC[C@@H](O)[C@H](O)[C@H]6O)CC[C@@]56C[C@@]46CC[C@]2(C)[C@@H]13 | inactive |
| CCc1cc(C2=C(C(=O)O)N(c3ccccc3C(F)(F)F)S(=O)(=O)c3ccccc32)cc2c1OCO2 | inactive |
| CC1=CC[C@H](C(C)C)C=C1 | inactive |
| C[C@@H](c1ncncc1F)C(O)(Cn1cncn1)c1ccc(F)cc1F (stereo not given in full) | inactive |
| CCOCC(O)COc1ccc(NC(=O)CC[S+](C)C)cc1 (stereo not given) | inactive |
| NC(N)=NCCC[C@H](N)C(=O)O | inactive |
| O=[N+]([O-])c1ccc(NCCO)c(OCCO)c1 | inactive |
| O=P(O)(OCc1ccccc1)OCc1ccccc1 | inactive |
| CC[N+](C)(CC)CCOC(=O)C(O)(c1ccccc1)C1CCCCC1 (stereo not given) | inactive |
| C#C[C@]1(O)CC[C@H]2[C@@H]3CCc4cc(OC5CCCC5)ccc4[C@H]3CC[C@@]21C | inactive |
| CCCCCCCCCCCCCCCCOS(=O)(=O)O | inactive |
| O=C(O)c1ccccc1Cl | inactive |
| COc1ccc(C(=O)c2ccc(OC)cc2O)c(O)c1 | inactive |
| CCN(CC)CCOC(=O)C(c1ccccc1)C1CCCCC1 (stereo not given) | inactive |
| C=CCOc1ccccc1OCC(O)CNC(C)C (stereo not given) | inactive |
| Nc1cccc([N+](=O)[O-])c1 | inactive |
| CCCCCCCC/C=C\CCCCCCCC(=O)OCC | inactive |
| CN1CCC(=C2c3ccccc3Sc3ccccc32)CC1 | inactive |

| Structure (SMILES) | Potency |
| --- | --- |
| CCCCC(CC)COC(=O)COc1ccc(Cl)cc1Cl (stereo not given) | inactive |
| C#Cc1cccc(Nc2ncnc3cc(OCCOC)c(OCCOC)cc23)c1 | inactive |
| NCC(=O)CCC(=O)O | inactive |
| CN1C[C@H]2c3ccccc3Oc3ccc(Cl)cc3[C@@H]2C1 | inactive |
| O=C1[C@H]2CCCC[C@H]2C(=O)N1CCCCN1CCN(c2nsc3ccccc23)CC1 | inactive |
| Cc1[nH]c(C)c(Cl)c(=O)c1Cl | inactive |
| C[C@H]1C[C@H]2[C@@H]3CCC4=CC(=O)C=C[C@]4(C)[C@@]3(Cl)[C@@H](O)C[C@]2(C)[C@@]1(O)C(=O)CO | inactive |
| O=C(O)C1(C(=O)Nc2ccc(Cl)cc2Cl)CC1 | 1.93 µM (active) |
| COC(C)(C)CCO | inactive |
| CN1CCN(C(c2ccccc2)c2ccccc2)CC1 | inactive |
| CC(=O)c1ccc2c(c1)N(CCCN(C)C)c1ccccc1S2 | inactive |
| O=C(O)c1nc(Cl)c(Cl)c(Cl)c1Cl | inactive |
| CN(C)c1ccc(CCO)cc1 | inactive |
| CCCCCC[C@@H](O)C/C=C\CCCCCCCC(=O)OC | inactive |
| O=C(Nc1ccc(S(=O)(=O)N2CCOCC2)cc1)c1cc(Cl)ccc1NS(=O)(=O)c1ccc(Cl)s1 | inactive |
| CCCCCCCCO[C@@H]1O[C@H](CO)[C@@H](O)[C@H](O)[C@H]1O | inactive |
| Cc1c(N)cccc1[N+](=O)[O-] | inactive |
| CCCCNc1ccc(C(=O)OCCOCCOCCOCCOCCOCCOCCOCCOCCOC)cc1 | inactive |
| O=C1OC(=O)C2C3C=CC(C3)C12 (stereo not given) | inactive |
| c1ccc(CNCCNCc2ccccc2)cc1 | inactive |
